Source: PubChem (National Center for Advancing Translational Sciences (NCATS))
S-ASM inh: inhibitors of human secretory acid sphingomyelinase; Potency, µM (highest dose often 57.5 µM), most hits filed as inhibitors; placental ASM, HMU-PC fluorogenic substrate, 60 min; hit rate 0.006% among 340,000; P17405
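qHTS format. ASM enzyme prepared from human placenta hydrolyses the fluorogenic substrate HMU-PC0 (9 uM final) over 60 min at 37 °C after a 10 min compound preincubation.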
RXFP1 antagonist: blocks the human relaxin receptor RXFP1. Q9HBX9. activity change, negative = inhibition, % at 57.5 µM. HEK293-RXFP1, relaxin-stimulated cAMP HTRF, 30 min; active compounds read low. hit rate 0.59% among 350,000;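 active means activity change of -60% or lower, but not beyond a set lower limit; inconclusive means change between -60% and -40%, or beyond the set limit; inactive means change above -40%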
Target sequence (Q9HBX9 whole entry, looked up): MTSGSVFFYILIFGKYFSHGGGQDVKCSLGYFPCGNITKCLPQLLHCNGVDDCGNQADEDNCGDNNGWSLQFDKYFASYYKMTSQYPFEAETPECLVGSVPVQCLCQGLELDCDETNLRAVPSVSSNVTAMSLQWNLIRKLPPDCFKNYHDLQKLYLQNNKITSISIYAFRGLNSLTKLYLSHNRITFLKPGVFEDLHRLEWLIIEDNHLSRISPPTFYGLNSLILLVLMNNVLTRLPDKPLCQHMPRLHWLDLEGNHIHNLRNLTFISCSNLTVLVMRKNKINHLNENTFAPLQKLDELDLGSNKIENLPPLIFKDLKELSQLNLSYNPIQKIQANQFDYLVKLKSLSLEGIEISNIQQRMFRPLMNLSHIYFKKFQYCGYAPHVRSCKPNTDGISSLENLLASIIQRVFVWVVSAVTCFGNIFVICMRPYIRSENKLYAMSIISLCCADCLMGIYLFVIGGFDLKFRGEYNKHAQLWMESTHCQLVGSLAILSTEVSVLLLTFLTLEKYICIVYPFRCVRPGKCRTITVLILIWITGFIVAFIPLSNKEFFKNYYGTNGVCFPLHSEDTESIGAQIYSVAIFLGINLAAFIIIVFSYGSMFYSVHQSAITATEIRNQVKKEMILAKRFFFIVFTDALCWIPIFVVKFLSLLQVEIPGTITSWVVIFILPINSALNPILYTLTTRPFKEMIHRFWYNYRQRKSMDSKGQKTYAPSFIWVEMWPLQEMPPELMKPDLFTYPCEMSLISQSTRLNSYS
gsp ag: agonists of gsp mutant (McCune-Albright syndrome); gsp mutant cells, cAMP HTRF, 30 min; AID 624287; hit rate 0.13% among 340,000; Potency, µM (highest dose often 76.9 µM), actives largely listed as activators; active means well fitted activation curve with a large enough effect; inconclusive means small, poorly fitted or top-dose-only effect, or another doubt; inactive means no such curve, though single readings can be large or run the other way; cell line not stated here;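 further: phosphodiesterase inhibitor Ro 20-1724 added with compounds to block cAMP breakdown; nearly all actives have a fitted effect of over 60% in size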
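Cells in DMEM/10% FBS with G418 were pretreated with compounds in DMSO plus […] (300 uM stock) for 30 min at 37C. cAMP was measured by HTRF (cAMP-d2 plus anti-cAMP antibody-K) after 30 min at room temperature.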
RXFP1 ag: activates the human relaxin receptor RXFP1. Q9HBX9. HEK293T-RXFP1 cAMP TR-FRET, 30 min; response scale: percent of porcine relaxin response, buffer zero. Potency, µM (titrated, usually from 57.5 µM), usual class: activators. hit rate 0.3% among 370,000; further: nearly all actives have a fitted effect of over 60% in size
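cAMP rise read by TR-FRET after 30 min, 37C compound exposure (up to 58 uM) in RXFP1-transfected HEK293 cells with Ro 20174 present. EC50 from Hill-equation fits, with 29 nM porcine relaxin as 100% and buffer as basal.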
gsp antagonist: gsp mutant antagonism; gsp-mutant cells, cAMP HTRF, 30 min; Potency, µM (highest dose often 76.9 µM), actives largely listed as inhibitors; hit rate 0.4% among 340,000; AID 624288; calls by dose curve; cell line not stated here;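 further: intracellular cAMP measured with PDE inhibitor Ro 20-1724 present during compound exposure; nearly all actives have a fitted effect of over 65% in size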
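Cells in G418 medium, seeded 16-24 h, 37C; buffer exchange to DPBS + 1 mM CaCl2, 0.5 mM MgCl2, 0.05% BSA; cpds in DMSO + […] (300 uM stock), 30 min 37C; HTRF cAMP detection.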
a7 integrin act: activates integrin-mediated alleviation for muscular dystrophy. alpha7betagal myoblasts, beta-gal FDG fluorescence, 48 h. hit rate 0.064% among 350,000. AID 624291. Potency, µM (series often up to 38.3 µM), hits mostly activators; further: nearly all actives have a fitted effect of over 60% in size
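Alpha7betagal+/- myoblasts (passage 13) were plated 16-24 hr, then exposed to compounds (1:260 dilution of DMSO stock) for 48 hours at 37C. After MPER lysis, β-galactosidase reporter activity was read as FDG fluorescence (ex 480/em 540) after 30 minutes.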
Hits are given with their value; i = inactive; ? = inconclusive; nt = not tested or not shown; [ ] = another dose, or the depositor's remark. A selection: hits, their analogues and other compounds. The true share with any hit is near 1.1%. Unless noted, the call rests on the fitted dose curve; in most records, active means well fitted curve in the direction sought with a large enough effect; inconclusive means small, poorly fitted or top-dose-only effect, or another doubt; inactive means no such curve, though single readings can be large; an effect the other way counts as inactive or inconclusive.

SMILES	S-ASM inh	RXFP1 antagonist	gsp ag	RXFP1 ag	gsp antagonist	a7 integrin act
CC1=C/C(=C(/c2cc(C)c(O)c(Br)c2)c2ccccc2S(=O)(=O)O)C=C(Br)C1=O	i	?	i	i	20µM	i
COCCCN(C(=O)CCOc1ccc(C)cc1)c1c(N)n(Cc2ccccc2)c(=O)[nH]c1=O	i	i	i	i	i	i
O=C(CSc1nc(-c2ccccc2)cs1)NCCN1C(=O)CSC1=O	i	i	i[15.4 µM]	i	i	i
CC1=CC(=O)C(C(C)C)=C/C1=N/OS(=O)(=O)c1ccccc1	i	?	i	i	i	i
CN1CCN(CCCNC(=O)Cn2c(-c3cccs3)cc3cc(Cl)ccc32)CC1	nt	i	nt	i	nt	nt
Cc1ccc2[nH]c3c(N4CCN(Cc5ccc6c(c5)OCO6)CC4)ncnc3c2c1	nt	nt	nt	i	nt	nt
Cc1ccc(-c2nnc(N3CCCCC3)c3ccccc23)cc1	i	i	i	i	35µM	i
CCC(=O)N(c1ccc(C(=O)O)cc1)c1nc(-c2ccc(OC)cc2)c(C)s1	i	i	?	i	25µM	i
CCOC(=O)c1ccccc1NC(=O)N1CC(C)Oc2ccc(C)cc21 (centres undefined)	nt	?	nt	i	nt	nt
COc1ccccc1N1CCN(C(=O)CCCCCn2c(=S)[nH]c3cc4c(cc3c2=O)OCO4)CC1	nt	-78	i	nt	nt	i
O=C(Nc1ccnn1C1CCN(Cc2cccc(F)c2F)CC1)C1CCCC1	i	i	i	i	i	i
CCOC(=O)C1CCCN(C(=O)c2ccc(NC(=O)c3nsc4ccccc34)cc2)C1 (centres undefined)	nt	i	nt	i	nt	nt
CCCOc1ccc(/C=N/Nc2ccc(C(=O)O)cc2)c(OCCC)c1	i	?	i[15.4 µM]	i	10µM	i
CS(=O)(=O)c1oc(-c2ccc(F)cc2)nc1S(=O)(=O)c1ccc(Cl)cc1	nt	?	nt	i	nt	nt
O=C(CC1SC(=O)N(c2ccccc2)C1=O)Nc1ccc(Br)cc1 (centres undefined)	i	?	i[15.4 µM]	i	i	i
Cn1c(=O)n(C)c2cc([N+](=O)[O-])c(N3CCN(S(=O)(=O)c4ccccc4)CC3)cc21	i	i	i	i	25µM	i
CCOc1ccc(-c2cc3nc(C4CCN(C(=O)OC(C)(C)C)CC4)c(C(=O)Nc4cccc(C(F)(F)F)c4)cn3n2)cc1	nt	i	nt	i	nt	nt
COc1ccc(N2C(=O)C(Cl)=C(Oc3cccc(OC)c3)C2=O)cc1	i	i	i[15.4 µM]	i	28.2µM	i
CCOC(=O)c1sc2nc(C)n(N)c(=O)c2c1C	i	i	i	i	i	i
Cc1ccccc1N1CCN(CCc2nnc3n2CCCC3)CC1	nt	i	nt	nt	nt	nt
CC1CCN(S(=O)(=O)c2ccc(NC(=O)CNC3CCCCC3)cc2)CC1	i	-104.2	?	i	i	i
Cc1nc(SCc2ccc([N+](=O)[O-])cc2)n[nH]1	i	-73	i	i	i	i
CCc1ccc(NC(=O)N2CC(C)Oc3ccc(C)cc32)cc1 (centres undefined)	nt	-62	nt	i	nt	nt
O=C(CCCCCNc1nc(=S)[nH]c2ccccc12)NCCC1=CCCCC1	i	-63	i[15.4 µM]	i	i	i
CSc1cccc(NC(=O)CC(c2cccs2)N2Cc3ccccc3C2=O)c1 (centres undefined)	nt	nt	nt	i	nt	nt
SMILES	S-ASM inh	RXFP1 antagonist	gsp ag	RXFP1 ag	gsp antagonist	a7 integrin act
COc1cc2[nH]c(=S)n(CCCN3CCOCC3)c(=O)c2cc1OC	i	-67.8	i	i	i	i
N/C(=N\OC(=O)c1cccs1)C1(c2ccc(Cl)cc2Cl)CC1	i	-115.2	i[15.4 µM]	i	i	i
Cc1ccccc1Nc1n[nH]c(=S)s1	nt	i	i	nt	nt	i
COc1ccccc1CNC(=O)CCCc1nnc2n(C)c(=O)c3sccc3n12	i	i	14µM	?	i	i
CCOc1ccc(NC(=O)CN(C)S(=O)(=O)c2ccc3c(c2)CCC(=O)N3)cc1	i	i	?	i	i	i
CN(C)CCNC(=O)/C(=C/c1ccc(-c2ccc(Cl)cc2Cl)o1)NC(=O)c1ccccc1	i	-70	i	i	i	i
O=C(COC(=O)/C=C/c1ccc([N+](=O)[O-])cc1)Nc1ccc2[nH]c(=O)[nH]c2c1	i	-69	i	i	i	i
COc1ccc(C2=NC3(CCCCCC3)N(CC(=O)Nc3ccc(C)c(C)c3)C2=O)cc1	nt	i	nt	i	nt	nt
COc1ccc(S(=O)(=O)Nc2cc3c(cc2NCc2ccccc2)n(C)c(=O)n3C)cc1	nt	i	nt	28µM	nt	nt
COc1ccc2c(c1)[nH]c1c(N3CCN(Cc4ccc5c(c4)OCO5)CC3)ncnc12	i	i	i	i	39.8µM	i
Cc1ccc(-c2nn(-c3ccccc3)cc2/C=N/NC(=O)c2ccc(Br)o2)cc1	i	i	i	i	32µM	i
CC1(C)S[C@@H]2[C@H](NC(=O)Cc3ccccc3)C(=O)N2[C@H]1C(=O)O (tested in a mixture with another compound)	nt	i	nt	nt	nt	nt
COC(=O)c1cc(CSc2nc3ccccc3c(=O)n2C)oc1C	i	i	i	i	35µM	i
Cc1ccc(C(=O)N/C(=C\c2ccc(-c3ccc(Br)cc3)o2)C(=O)NCCCN(C)C)cc1	i	-61	?	i	i	i
O=[N+]([O-])c1ccc(O)c(C=Nc2cccc3ccccc23)c1	i	-96	i	i	i	?
O=C1C(=Cc2cccn2-c2ccccc2)C(=O)c2ccccc21	i	i	i[15.4 µM]	i	i	i
O=c1c2ccccc2sn1-c1cc(S(=O)(=O)N2CCOCC2)ccc1N1CCCC1	i	-62	?	i	?	i
C=C1CCN([C@@H](CC(C)C)C(=O)NCc2ccco2)S(=O)(=O)c2ccccc21	i	nt	i	nt	i	i
COc1ccc(S(=O)(=O)N2CCN(c3ccc(Cl)c(Cl)c3)CC2)c2ccccc12	nt	nt	nt	i	nt	nt
CN(c1ccccc1)c1ccc(/C=C/[N+](=O)[O-])cc1	i	-108	i[15.4 µM]	i	i	i
COc1ccc(/C(C)=N/NC(=S)NCCc2ccccc2)c(O)c1	?	-62	i[15.4 µM]	i	i	i
CSc1oc(-c2ccc(F)cc2)nc1S(=O)(=O)c1ccccc1	i	i	i	i	i	i
Cc1cc(C)c(Cn2c3ccccc3c3cnn(CC(=O)NCCN4CCOCC4)c(=O)c32)c(C)c1	i	-64	i	i	i	i
Cc1cc(C)cc(NC(=O)C(Cc2ccccc2)NS(=O)(=O)c2ccc3c(c2)CCC(=O)N3)c1 (centres undefined)	nt	nt	nt	i	nt	nt
CC(C)(CO)CNC(=O)CCc1nnc(-c2ccc(-c3ccccc3)cc2)o1	i	i	i	i	i	i
CCCNC(=O)c1cnn2c(C)c(Cc3c(C)cc(C)cc3C)c(C)nc12	nt	?	nt	i	nt	nt
COc1cccc(C(=O)NNC(=O)C(=O)Nc2ccc(C)cc2)c1	i	i	i	i	i	i
CC(C)(C)c1ccc(C(=O)Nc2sc3c(c2C#N)CCC(C(C)(C)C)C3)cc1 (centres undefined)	nt	nt	nt	i	nt	nt
